In PubChem BioAssay (NCI):
The panel holds about 83,000 compounds, 20% with a hit somewhere; the sample as a whole holds those more often.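 Single-concentration screen, 48 h exposure, 96-well plates. Endpoint: percent growth. Below 10 = active.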 Calls of active or inactive are those of the source.

The molecules below were run on NCI-H226 lung (assay: NCI-60 one-dose screen, 48 h (100 = growth as untreated, 0 = no growth, -100 = all killed)). Settings: 10 µM unless noted.
Protocol: Growth inhibition of the NCI-H226 human Non-Small Cell Lung tumor cell line is measured as a screen for anti-cancer activity. Cells are grown in 96 well plates and exposed to the test compound for 48 hours. Compounds are tested at a single concentration, which is 10^-5 M for most compounds. The reported endpoint is percent growth (GI% or GIPRCNT), where numbers from 0 - 100% represent growth inhibition, and numbers from -100% - 0 represent cell death. For example, a value of 40 represents 60% growth inhibition. A value of 0 means no net growth occurred over the course of the experiment. A value of -40 indicates 40% of cells at the beginning of the experiment died by the end of the experiment. A value of -100 means all cells are dead at the end of the experiment.
NCI-60 Human Tumor Cell Lines Screen was performed using the standard one-dose NCI protocol, which is described in more detail at https://dtp.cancer.gov/discovery_development/nci-60/default.htm.
Compounds with GIPRCNT values below 10 were considered active. Activity score was based on GIPRCNT using the following formula: […]
Score is 0 for GIPRCNT values of 100 or above, 50 for GIPRCNT values of 0, and 100 for GIPRCNT values of -100.

| SMILES | growth |
| --- | --- |
| CCCCCCCCCc1ccc(OCCOCCOCCOCCOCCOCCOCCOCCOCCO)cc1 | 17.3% (inactive) |
| O=C(Nc1nc2ccccc2s1)c1ccc(F)cc1 | 92.7% (inactive) |
| CCOC(=O)c1nn(-c2ccc(S(N)(=O)=O)cc2)c2nc(C)cc(=O)n12 | 104% (inactive) |
| Cc1cc(N2CCN(CC(=O)Nc3ccc4c(ccn4C)c3)CC2)nc(N2CCCCCC2)n1 | 97.9% (inactive) |
| Cc1[nH]c(C(=O)Nc2ccc(C(=O)N3CCN(c4cc5c(cc4F)c(=O)c(C(=O)O)cn5C4CC4)CC3)cc2OC(C)C)c(Cl)c1Cl | 96.5% (inactive) |
| COc1cc(-c2nccc3[nH]c(-c4ccc5cc[nH]c5c4)nc23)cc(OC)c1OC | 19.3% (inactive) |
| O=C1/C(=C/c2cn(-c3ccccc3)nc2-c2ccccc2)SC(=S)N1C1CCCCC1 | 92% (inactive) |
| COc1ccc2[nH]c(C(=O)N3CCN(C(=O)OCc4ccc5c(Cl)cc(Cl)c(O)c5n4)CC3)cc2c1 | -4.54% (active) |
| CCCCNC(=O)Oc1ccc(/C(=C(/C)Cc2ccc(OC)cc2)c2ccc(OCCN(CC)CC)cc2)cc1 | 101% (inactive) |
| CC(C)c1ccc(Cc2cnc(NC(=O)c3cc(Br)cs3)s2)cc1 | 24.5% (inactive) |
| Cc1cn(-c2cc(NC(=O)c3cncc(C#Cc4cnc(N)c5ncccc45)c3)cc(C(F)(F)F)c2)cn1 | 45.7% (inactive) |
| CCCOC(=O)Nc1nc2ccc(SCC(C)C)cc2s1 | 52.4% (inactive) |
| Cc1[nH]c(=O)[nH]c(=O)c1Br | 108% (inactive) |
| COc1cc(/C=C2/C=C(c3ccccc3)N(CCc3ccc(S(N)(=O)=O)cc3)C2=O)cc(OC)c1OC | 94.6% (inactive) |
| C=C1CC[C@@H]2[C@](C)(COC(C)=O)[C@H](OC(C)=O)CC[C@@]2(C)[C@@H]1CC(Nc1ccc(S(=O)(=O)Nc2ncccn2)cc1)C1=CCOC1=O (stereo not given in full) | -16.6% (active) |
| C[PH+](c1nc2ccccc2nc1[PH+](C)C(C)(C)C)C(C)(C)C.C[PH+](c1nc2ccccc2nc1[PH+](C)C(C)(C)C)C(C)(C)C.[Au+].[Cl-] (stereo not given) | -60.4% (active) |
| O=C(Nc1nc2ccc(C(=O)N3CCN(/C=C/c4ccccc4)CC3)cc2s1)c1ccc(NCCc2ccccc2)c([N+](=O)[O-])c1 | 62.1% (inactive) |
| COc1cc(/C=C/C(=O)c2ccc(F)cc2)ccc1OCCCCOc1ccc(/C=C/C(=O)c2c(C)nc3ccccc3c2C)cc1OC | 69.4% (inactive) |
| COc1ccccc1N1CCCCC1 | 104% (inactive) |
| CS(=O)(=O)c1ccc(-c2cnn3ccc(-c4cccc(S(=O)(=O)C5CC5)c4)nc23)cc1 | 60.5% (inactive) |

| SMILES | growth |
| --- | --- |
| C#CCOc1cccc(Nc2ncnc3ccc(NC(=O)C=C)cc23)c1 | 61.8% (inactive) |
| O=C(CSc1nnc(-c2cnccn2)n1-c1ccccc1)c1ccc(Cl)cc1 | 104% (inactive) |
| COC12C=C/C(=C(/C(=O)OCc3ccncc3)C(=O)CCCCCCCCC3(OC)C=C/C(=C(/C(=O)OCc4ccncc4)C(=O)CCCCCCCC1)O3)O2 | -64.7% (active) |
| O=C(CSc1nc2sc3c(c2c(=O)n1-c1ccccc1)CCCCC3)N/N=C/c1cccc([N+](=O)[O-])c1 | 94.4% (inactive) |
| Cn1cc(-c2csc(-c3c[nH]c4ccccc34)n2)c2cnccc21 | 87.7% (inactive) |
| C=C(CBr)[C@@H]1CC[C@]2(C(=O)O)CC[C@]3(C)[C@H](CC[C@@H]4[C@@]5(C)CCC(=O)C(C)(C)[C@@H]5CC[C@]43C)[C@@H]12 | 73.2% (inactive) |
| Nc1ncnc2c1C(c1ccccc1)c1ccc3ccccc3c1O2 (stereo not given) | 77.6% (inactive) |
| O=C1/C(=C/c2ccc([N+](=O)[O-])cc2)COc2ccc(O)cc21 | 100% (inactive) |
| O=S(=O)(Nc1ccc(F)cc1F)c1ccc(-c2cnc(C3CC3)o2)cc1 | 64.3% (inactive) |
| C/C(=N\O)c1ccc(Cl)cc1 | 106% (inactive) |
| N#C/C(=C\c1c(-c2ccccc2)[nH]c2ccccc12)C(N)=O | 95.1% (inactive) |
| COc1ccc2cc1Oc1ccc(cc1)C[C@H]1c3c(cc4c(c3Oc3cc5c(cc3OC)CCN(C)[C@@H]5C2)OCO4)CCN1C | 87.4% (inactive) |
| O=S(=O)(Nc1ccc(Cl)c(C(F)(F)F)c1)c1ccc(-c2cnc(C3CC3)o2)cc1 | 46.7% (inactive) |
| CC1=C2[C@@H](CC1)[C@]1(C)O[C@@](C(C)C)(C[C@H]1OC(=O)[C@H](C)O)[C@H]2OC(=O)/C=C/c1ccccc1 | 84.2% (inactive) |
| Nc1ncnc2c1C(c1ccc(Br)cc1)c1sc3c(F)cccc3c1O2 (stereo not given) | 81.5% (inactive) |
| Cc1ccc2c(n1)C(=O)C(Br)=C(CC(C)C)C2=O | 97.2% (inactive) |
| Oc1c(Br)cc(Br)c2ccc(Cn3cc(-c4ccccc4C(F)(F)F)nn3)nc12 | 98.6% (inactive) |
| CCc1ccccc1-n1c(-c2ccc(OC)cc2)cc(-c2ccc(OC)cc2)c(C#N)c1=O | 95.9% (inactive) |
| O=S(=O)(NCCNc1nccc(-c2c(-c3ccc(F)c(O)c3)nc3sccn23)n1)c1ccc(O)cc1 | 37.4% (inactive) |
| O=c1scc(-c2ccc(C(F)(F)F)cc2)s1 | 91% (inactive) |
